From PubChem BioAssay
“And” between values parts separate entries of the source, which are not always exact repeats. Equal values may be shown once. The source made the active and inactive calls. Unless noted, the rule behind the calls is not given here.

Experiments:
[1] = tested on: XIP peptide (Xip251-270) binding; assay: small-molecule binders of XIP peptide, primary screen, biochemical, small-molecule microarray, fluorescence 635/667 nm, 0.1 µg/mL protein (AID 1182); settings: fluorescent protein binding, 635 nm, higher = more signal, called active from +8 up or from −8 down
[2] = tested on: XIP peptide (Xip251-270); assay: small-molecule binders of XIP peptide, primary screen, biochemical, small-molecule microarray, fluorescence 635/667 nm, 0.5 µg/mL protein (AID 1183); settings: small-molecule microarray binding, fluorescence 635 nm; higher = more signal
[3] = Plasmodium falciparum growth inhibition, primary screen, strain 3D7, DAPI fluorescence, 100 nL (AID 1184);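 note: parasites grown inside human red blood cells in medium with human serum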; settings: P. falciparum 3D7 growth, 3 d, higher = more signal
[4] = biological target: Homeobox protein Hox-A13 (Mus musculus) (UniProt Q62424); assay: inhibitors of HoxA13-DNA binding, primary screen, biochemical, fluorescence polarization, labeled oligonucleotide (AID 1185); settings: 15 min, higher = more signal, called active from +8 up or from −8 down
[5] = inhibitors of hydroxyurea-induced Chk1 phosphorylation, primary screen, imaging, HeLa, phospho-Chk1 antibody, percent positive cells (AID 1186); settings: hydroxyurea-induced phospho-Chk1 immunofluorescence imaging, higher = more signal
[6] = inhibitors of hydroxyurea-induced Chk1 phosphorylation, primary screen, imaging, HeLa, phospho-Chk1 nuclear intensity (AID 1187); settings: hydroxyurea-induced phospho-Chk1 immunofluorescence imaging, higher = more signal

Homeobox protein Hox-A13 (Mus musculus), sequence (Q62424 whole entry, looked up): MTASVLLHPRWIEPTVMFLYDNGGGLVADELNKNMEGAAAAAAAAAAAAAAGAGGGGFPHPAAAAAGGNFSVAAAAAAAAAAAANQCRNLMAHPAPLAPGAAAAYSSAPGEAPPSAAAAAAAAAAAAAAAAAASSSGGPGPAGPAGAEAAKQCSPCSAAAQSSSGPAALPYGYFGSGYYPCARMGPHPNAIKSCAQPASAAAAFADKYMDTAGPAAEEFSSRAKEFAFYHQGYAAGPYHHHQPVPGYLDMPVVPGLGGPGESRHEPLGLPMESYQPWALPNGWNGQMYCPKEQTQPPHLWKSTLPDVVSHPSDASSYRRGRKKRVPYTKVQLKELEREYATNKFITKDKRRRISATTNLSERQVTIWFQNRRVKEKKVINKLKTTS

SMILES | composite z-score [1] | composite z-score [2] | z-score [3] | z-score [4] | z-score [5] | z-score [6]
C=CCN(Cc1ccccc1)C(=O)C(c1cccs1)N(C(=O)/C=C\C(=O)O)c1ccc(CCO)cc1 (centres undefined) | -0.37 (inactive) and 0.164 (inactive) | -0.468 and 0.61 | -0.0763 and 0.331 | 0.603 (inactive) and 0.423 (inactive) | 0.141 (inactive) and 0.581 (inactive) | 0.404 (inactive) and 0.592 (inactive)
C=CCN(Cc1ccccc1)C(=O)C1N(C(C)(C)CO)C(=O)C2C(C(=O)O)C3C=CC21O3 (centres undefined) | 0.102 (inactive) and -0.207 (inactive) | 0.234 and -0.526 | 0.379 and -0.247 | -0.255 (inactive) and -0.187 (inactive) | -0.401 (inactive) and -0.113 (inactive) | -0.326 (inactive) and -0.297 (inactive)
C=CCN(C(=O)C1N(C(C)(C)CO)C(=O)C2C(C(=O)O)C3C=CC21O3)c1ccc(OC)cc1 (centres undefined) | 0.382 (inactive) and -0.0838 (inactive) | -0.383 and -1.8 | -0.445 and 0.004 | -1.43 (inactive) and 0.701 (inactive) | 2.27 (inactive) and 0.407 (inactive) | 1.44 (inactive) and 0.526 (inactive)
C=CCN(C(=O)C(c1cccs1)N(C(=O)/C=C\C(=O)O)c1ccc(CCO)cc1)C(C)(C)C (centres undefined) | 0.356 (inactive) and 1.08 (inactive) | -0.998 and 0.187 | -0.21 and -0.719 | 0.0682 (inactive) and -0.369 (inactive) | 0.632 (inactive) and 1.03 (inactive) | 0.344 (inactive) and 0.743 (inactive)
C[N+](C)(C)CCCCNC(=O)[C@H]1C[C@H]2C(=O)N[C@@H](CCCC[N+](C)(C)C)C(=O)N2[C@H]1c1cccc(OCCO)c1 | 1.64 (inactive) and 0.768 (inactive) | 0.921 and 0.684 | 0.211 and -0.244 | -1.74 (inactive) and -2.51 (inactive) | -0.885 (inactive) and -0.42 (inactive) | -0.771 (inactive) and -0.16 (inactive)
CC(C)N1CC=CC23O[C@@H]4C=CCCOC(=O)C4[C@H]2C(=O)N(C(C)CO)[C@@H]3C1=O (some centres undefined) | 1.78 (inactive) and 0.425 (inactive) | 0.716 and -0.58 | -0.819 and -0.728 | -3.49 (inactive) and -4.21 (inactive) | -0.161 (inactive) and -0.496 (inactive) | -0.309 (inactive) and -0.538 (inactive)
CC(CO)N1C(=O)[C@@H]2C3C(=O)OCCC=C[C@H]3OC23C=CCN(Cc2ccccc2)C(=O)[C@@H]13 (some centres undefined) | -0.05 (inactive) and 0.127 (inactive) | -0.4 and -0.181 | -1.1 and -0.233 | -5.29 (inactive) and -4.45 (inactive) | -0.769 (inactive) and -0.0621 (inactive) | -0.426 (inactive) and -0.217 (inactive)
CCOC(=O)c1ccc(NC(=O)O[C@H]2[C@H](OC(=O)Nc3ccccc3)[C@@H](OC(=O)Nc3ccccc3)[C@@H](OC)O[C@@H]2CO)cc1 | 1.73 (inactive) and 0.466 (inactive) | 0.928 and 0.91 | -1.89 and -2.47 | -3.34 (inactive) and -4.61 (inactive) | 0.416 (inactive) and -0.71 (inactive) | 0.161 (inactive) and -0.827 (inactive)
CC(CO)N1C(=O)[C@@H]2C3C(=O)OCCC=C[C@H]3OC23C=CCN(CCN2CCOCC2)C(=O)[C@@H]13 (some centres undefined) | -0.163 (inactive) and 0.286 (inactive) | -0.0259 and 0.321 | -0.195 and 0.513 | -6.39 (inactive) and -7.63 (inactive) | 0.079 (inactive) and 0.456 (inactive) | -0.204 (inactive) and 0.371 (inactive)
C=CCN(C(=O)C1N(C(C)(C)CO)C(=O)C2C(C(=O)O)C3C=CC21O3)C(C)(C)C (centres undefined) | -0.651 (inactive) and 0.11 (inactive) | -0.901 and -0.924 | 0.214 and -0.208 | -1.11 (inactive) and 0.241 (inactive) | -0.518 (inactive) and 1.17 (inactive) | -0.112 (inactive) and 0.674 (inactive)
COC(=O)[C@@]1(Cc2ccc(OC)cc2)[C@H]2c3cc(C(=O)N(C)C)n(Cc4ccc(O)c(OC)c4)c3C[C@H]2CN1C(=O)c1ccccc1 | 0.371 (inactive) and 0.389 (inactive) | 0.594 and 0.642 | -1.65 and -1.56 | -5.37 (inactive) and -3.28 (inactive) | 0.402 (inactive) and -0.804 (inactive) | 0.504 (inactive) and -0.921 (inactive)
CCOC(=O)C[C@H]1[C@H](OC(=O)c2ccccc2-c2ccccc2)[C@@H](NC(=O)Cc2ccc(OC)cc2)c2cc(OCCCO)ccc2N1C(=O)c1ccc2ccccc2n1 | -0.432 (inactive) and 0.387 (inactive) | -0.398 and 0.0791 | -0.543 and -0.616 | -1.67 (inactive) and -0.554 (inactive) | -0.015 (inactive) and -0.308 (inactive) | 0.0414 (inactive) and -0.162 (inactive)
C=CCN(C(=O)C(c1cccs1)N(C(=O)/C=C\C(=O)O)C(C)(C)CO)C(C)(C)C (centres undefined) | 0.075 (inactive) and -0.479 (inactive) | -0.796 and 0.851 | 0.37 and -0.0391 | 0.692 (inactive) and 0.558 (inactive) | -0.225 (inactive) and -0.215 (inactive) | 0.269 (inactive) and 0.799 (inactive)
C=CCN(CCCCC)C(=O)C1N(c2ccc(CCO)cc2)C(=O)C2C(C(=O)O)C3C=CC21O3 (centres undefined) | -0.53 (inactive) and -0.482 (inactive) | 0.668 and 0.706 | 0.062 and -0.336 | -2.29 (inactive) and -2.06 (inactive) | -0.0956 (inactive) and 0.477 (inactive) | 0.0364 (inactive) and 0.181 (inactive)
C=CCN(CCCC)C(=O)C(c1cccs1)N(C(=O)/C=C\C(=O)O)c1ccc(CCO)cc1 (centres undefined) | 1.82 (inactive) and -0.761 (inactive) | -0.319 and -1.84 | 0.28 and 0.445 | -1.28 (inactive) and -0.734 (inactive) | 0.655 (inactive) and -0.177 (inactive) | 1.04 (inactive) and 0.345 (inactive)
C=CCN(C(=O)C1N(CCCCCCO)C(=O)C2C(C(=O)O)C3C=CC21O3)c1ccc(OC)cc1 (centres undefined) | 1.14 (inactive) and 1.15 (inactive) | -2.27 and -0.654 | -0.424 and 0.0379 | -1.08 (inactive) and -0.0174 (inactive) | -0.598 (inactive) and -0.471 (inactive) | -0.451 (inactive) and -0.198 (inactive)
C#CCN1C(/C=C/c2ccccc2)C(=O)OC[C@H]1c1ccccc1 (some centres undefined) | -0.538 (inactive) and 0.237 (inactive) | -0.0814 and 0.83 | -2.32 and -1.18 | 0.468 (inactive) and -2.46 (inactive) | -0.322 (inactive) and 0.0385 (inactive) | -0.322 (inactive) and -0.239 (inactive)
CC(C)OC(=O)C=C1C[C@@H](c2ccccc2)O[C@@H](c2ccccc2)O1 | -0.0817 (inactive) and 0.574 (inactive) | 0.686 and 0.831 | -0.129 and 0.276 | -3.55 (inactive) and -3.56 (inactive) | -0.502 (inactive) and -0.334 (inactive) | -0.687 (inactive) and -0.132 (inactive)
CCC[C@@H]1C[C@@]1(CCC)[C@@H](NC(=O)c1ccc(-c2ccccc2)cc1)c1cccc(Cl)c1 | 0.176 (inactive) and 0.184 (inactive) | -0.659 and 0.146 | -0.687 and -1.16 | -3.47 (inactive) and -5.25 (inactive) | 0.722 (inactive) and 0.514 (inactive) | -0.198 (inactive) and 0.301 (inactive)
